High-throughput results deposited in PubChem by Johns Hopkins Ion Channel Center.
TMEM16A act – activates or potentiates the mouse TMEM16A chloride channel | HEK293 TMEM16A/YFP-H148Q/I152L, iodide quench fluorescence; hits give low values | hit rate 0.3% among 340,000 | B-score at 10 µM;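 active = fluorescence-ratio B-score plate-corrected deviation score at least 3 library SD below zero, with starting fluorescence score within 5 deviations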;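 also: channel opened by trigger with iodide after compound preincubation; score built on the fluorescence ratio of max minus min over baseline; more negative score means more quench and so TMEM16A activation or potentiation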
Target sequence (Q8BHY3 whole entry, looked up): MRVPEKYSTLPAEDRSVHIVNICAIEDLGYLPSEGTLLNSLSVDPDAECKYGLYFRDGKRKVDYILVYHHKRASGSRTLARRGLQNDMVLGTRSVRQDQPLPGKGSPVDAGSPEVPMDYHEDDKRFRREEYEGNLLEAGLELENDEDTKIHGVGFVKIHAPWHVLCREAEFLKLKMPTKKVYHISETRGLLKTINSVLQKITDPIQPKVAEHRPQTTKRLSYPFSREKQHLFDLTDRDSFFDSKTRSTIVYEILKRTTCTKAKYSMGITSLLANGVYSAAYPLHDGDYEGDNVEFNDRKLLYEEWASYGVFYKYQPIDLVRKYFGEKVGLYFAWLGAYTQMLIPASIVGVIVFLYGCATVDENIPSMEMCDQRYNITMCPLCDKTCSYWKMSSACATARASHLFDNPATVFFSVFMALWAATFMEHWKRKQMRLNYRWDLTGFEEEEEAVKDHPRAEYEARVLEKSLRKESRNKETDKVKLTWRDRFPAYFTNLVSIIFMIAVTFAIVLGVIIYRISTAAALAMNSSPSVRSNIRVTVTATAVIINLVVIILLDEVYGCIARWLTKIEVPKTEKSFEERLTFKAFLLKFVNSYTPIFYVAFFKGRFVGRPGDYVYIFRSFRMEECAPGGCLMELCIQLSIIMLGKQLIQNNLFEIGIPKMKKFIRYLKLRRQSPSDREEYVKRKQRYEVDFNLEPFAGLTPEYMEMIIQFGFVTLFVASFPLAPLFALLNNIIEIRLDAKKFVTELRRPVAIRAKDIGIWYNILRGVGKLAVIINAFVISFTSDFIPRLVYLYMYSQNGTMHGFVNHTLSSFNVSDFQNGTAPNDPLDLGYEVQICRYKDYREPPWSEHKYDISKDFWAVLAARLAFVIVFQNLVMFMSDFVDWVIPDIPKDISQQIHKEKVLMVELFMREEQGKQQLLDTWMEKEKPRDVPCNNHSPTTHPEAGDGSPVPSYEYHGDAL
ANO1 block – mouse TMEM16A channel inhibition, primary screen. Q8BHY3. HEK293 TMEM16A/YFP iodide influx fluorescence, ionomycin. normalized B-score (activity score, 25-100; higher = stronger inhibition) at 10 µM. hit rate 1.2% among 310,000;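 active = ratio plate-corrected score three or more library SD toward inhibition, starting fluorescence score within five deviations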;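 also: score derived from kinetic fluorescence span divided by baseline fluorescence per well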
CHT allo act – human CHT allosteric activation; CHT-expressing cells, membrane potential dye, choline EC20; hits give high values; LV-AA mutant CHT in HEK293 cells; Q9GZV3; hit rate 0.49% among 310,000; B-score at 10 µM; AID 488977;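 active = initial fluorescence not abnormally high and integrated response B-score, plate-corrected, over 3 SD above library mean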
CHT block – inhibitors of human choline transporter CHT | hit rate 0.86% among 310,000 | CHT-expressing cells, membrane potential dye, choline response; hits give low values | B-score at 10 µM;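 active = B-score over 3 SD under the library average, and starting fluorescence ratio not unusually high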;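 also: choline stimulus applied at its EC90 after an EC20 pre-addition; B-score computed on integrated fluorescence ratio after choline addition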
CHT inh conf – human CHT inhibition, confirmatory screen | hit rate 70% among 2,400 | CHT-expressing cells, choline membrane potential dye; LV-to-AA substituted CHT, HEK293 cells | shares compounds with CHT block | AID 493221 | CHT activity remaining % of control (hits give low values), % at 10 µM;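 active = choline transporter activity left, mean of duplicates at 10 µM, below buffer-only control mean minus 3 SD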;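 also: depolarization triggered by choline at its EC90 following an EC20 pre-addition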
HEK293 MPD ctr – counter-screen for CHT inhibitors: effect in parental HEK293 cells; shares compounds with CHT block; membrane potential dye, choline response; active = decrease or increase beyond buffer ±3SD; membrane potential ratio readout (active if shifted either direction beyond buffer ±3SD; no single direction) at 10 µM; hit rate 4% among 2,400;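 also: parental cells lack the transporter so any hit is non-specific; ratio is peak minus trough fluorescence over baseline after EC90 choline challenge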
Each line names hits and unclear results; the compound was inactive in the other large screens (follow-up assays come after a bar, where shown). Most compounds without a hit are left out; they make up all but 2.4% or so of the library.

Cc1oc(-c2cc(F)ccc2F)nc1CN1CCC(C(=O)N2CCOCC2)CC1	none
O=C(N/C(=C\c1ccc(Br)cc1)C(=O)N1CCOCC1)c1ccccc1Cl	CHT block -5.6 | CHT inh conf inactive | HEK293 MPD ctr inactive
CCCOc1ccc(C(CC(=O)O)NC(=O)c2sc3ccccc3c2Cl)cc1 (stereo not given)	CHT block -6.8 | CHT inh conf 25% | HEK293 MPD ctr inactive
O=C(CSc1nnc(COc2ccc(Br)cc2)o1)N1CCOCC1	none
CC(Oc1ccc2c(-c3ccccc3)cc(=O)oc2c1)C(=O)O (stereo not given)	none
CC1CCCCC1NC(=O)c1ccc2c(c1)[nH]c(=O)n2C1CCCC1 (stereo not given)	CHT block -9.9 | CHT inh conf 40% | HEK293 MPD ctr inactive
C/C=C(\C)CN1CCC(Oc2cccc(C(=O)NCc3ccccn3)c2)CC1	CHT block -9.07 | CHT inh conf 21.1% | HEK293 MPD ctr inactive
O=C(CCN1C(=O)/C(=C\c2ccccc2)SC1=S)N1CCOCC1	none
CN1CCN(C(=S)c2ccc(-c3cc(Cl)ccc3Cl)o2)CC1	CHT block -9.7 | CHT inh conf inactive | HEK293 MPD ctr inactive
COC(=O)[C@]1(C)N[C@H](CN(C)C(=O)Nc2ccc(OC)cc2)[C@@H]2C(=O)N(C)C(=O)[C@@H]21	none (no result: ANO1 block, CHT allo act, CHT block)
COc1ccc(N2C(=O)CSC2c2ccncc2)cc1 (stereo not given)	none
COc1ccc(CNc2ncc(-c3ccccc3)n2C)cc1	CHT block -5.5 | CHT inh conf 57% | HEK293 MPD ctr inactive
C=CCN1C(=O)N(c2ccccc2)C(=O)C1CC(=O)Nc1ccc(OC)cc1 (stereo not given)	none
COC(=O)c1ccc(CSc2nc3ccccc3[nH]2)o1	none
CN1CCC(N(C)C(=S)NCCc2ccccc2)CC1	CHT block -7.33 | CHT inh conf inactive | HEK293 MPD ctr inactive
N=C1CCCN1CC(=O)c1ccc(Cl)cc1	CHT block -10 | CHT inh conf 9.8% | HEK293 MPD ctr inactive
CC1Cc2ccccc2N1S(=O)(=O)c1cccc(C(=O)N2CCN(c3ncccn3)CC2)c1 (stereo not given)	none
Cn1cnnc1SCC(=O)NCCC(c1ccccc1)c1ccccc1	none
COc1ccccc1C(=O)Nc1ccc(C(=O)c2ccccc2)cc1	CHT block -6.5 | CHT inh conf inactive | HEK293 MPD ctr inactive
CNC(=O)CN1C(=O)NC2(CCc3ccccc3C2)C1=O (stereo not given)	none
CCOc1ccc(OCc2ccc(C(=O)N3CCCC3)o2)cc1	CHT block -8.07 | CHT inh conf 42.0% | HEK293 MPD ctr inactive
O=C(O)c1ccccc1NS(=O)(=O)c1cccc(-n2sc3ccccc3c2=O)c1	CHT block -6.4 | CHT inh conf 22% | HEK293 MPD ctr inactive
O=C(Nc1ccc(S(=O)(=O)Nc2ccccn2)cc1)c1ccc(Cl)cc1Cl	CHT block -12 | CHT inh conf -0.5% | HEK293 MPD ctr inactive
CN(C)S(=O)(=O)c1ccc(NC(=O)C2CC3C=CC2C3)cc1 (stereo not given)	CHT block -6.7 | CHT inh conf inactive | HEK293 MPD ctr inactive
COc1ccc(S(=O)(=O)Nc2ccccc2C(=O)N2CCOCC2)cc1Br	none
CCCc1cc(=O)oc2cc(OCC(=O)NCCc3c[nH]c4ccccc34)ccc12	none
CN1CCN(c2nc3c(c(=O)[nH]c(=O)n3C)n2Cc2cccc(Br)c2)CC1	none
COc1ccc(C(C)=O)cc1CC(=O)Nc1ccccc1-c1ccccc1	none
Cc1c(Cl)c([N+](=O)[O-])nn1CCCC(=O)NCCc1ccccc1	none
CN(Cc1ccccc1)S(=O)(=O)c1ccc2[nH]cc(C(=O)NCC3CCCO3)c(=O)c2c1 (stereo not given)	CHT block -10 | CHT inh conf 43% | HEK293 MPD ctr inactive
CN1CCN(C(=O)CCc2nnc3ccc(N4CCC5(CC4)OCCO5)nn23)CC1	none
C=CCSc1nc2sc(C)c(C)c2c(=O)n1N	none
COc1ccc([C@@H]2CC=C(C(=O)O)[C@H](c3ccc(F)cc3)N2S(=O)(=O)c2ccc(C)cc2)cc1OC	none
CCOC(=O)c1cc2c(s1)-c1c(C)cccc1OC2	CHT block -6.8 | CHT inh conf 68% | HEK293 MPD ctr inactive
O=C(NC1CCCCC1)C(c1ccc2ncccc2c1)N(Cc1ccco1)C(=O)c1ccc2c(c1)OCCO2 (stereo not given)	none
CCOc1ccc(N2C(=O)CC(NCCc3ccncc3)C2=O)cc1 (stereo not given)	none
Cc1ccccc1NC(=O)c1ccc(C)c(S(=O)(=O)N2CCN(C)CC2)c1	CHT block -5.66 | CHT inh conf 59.1% | HEK293 MPD ctr inactive
